# Hits are enriched below; roughly 1.2% of the tested compounds scored in any of these assays.
# Pin1 inh = inhibitors of human Pin1 | Q13526 | Pin1 FP peptide displacement, HiFluor488, 10 min | Potency, µM (titrated, usually from 115 µM), inactives show at the top dose activity, negative = inhibition, hits mostly inhibitors | 0.009% of 390,000 active | AID 504891; active = well fitted inhibition curve with a large enough effect in the polarisation, with a control signal flat, not every such curve was filed as active; inconclusive = small, poorly fitted or top-dose-only effect, or effect the other way, or a change in a side signal; inactive = no such curve, though single readings can be large or run the other way; the % refers to the polarisation; note: potency is the fitted concentration of half-maximal effect
# KCNH2 3.1 inh = KCNH2 3.1 (human) potassium channel inhibition | U2OS KCNH2 3.1, thallium flux FluxOr; hits give low values | activity change, % (tested at about 1.8 µM) | 0.95% of 340,000 active;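 active = maximum activity change below -70%; inconclusive = maximum activity change from -70% to -50%; inactive = maximum activity change above -50%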;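 note: thallium influx rate constant from kinetic fluorescence after stimulation buffer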
#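 Measured as rate of thallium-driven FluxOr signal in transduced U2OS cells carrying the 3.1 channel, read kinetically for 2 min upon stimulation; values are rate constants scaled to DMSO control wells.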
# hERG WT inh = inhibitors of human wildtype KCNH2 potassium channel; Q12809; U2OS, BacMam KCNH2, thallium flux FluxOr; hits give low values; activity change, % at 1.84 µM; 0.37% of 340,000 active;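 active = maximum activity change below -70%; inconclusive = maximum activity change between -70% and -50%; inactive = maximum activity change above -50%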
#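 U2OS cells transduced with wild-type KCNH2 virus are loaded with FluxOr dye for 45 min, and thallium flux is measured in kinetic reads before and after stimulation buffer. Rate constants are normalized to DMSO controls.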
# RGS4 inh = blocks human RGS4-accelerated GTP hydrolysis. P49798. Transcreener GDP fluorescence polarization, RGS4-accelerated GTP hydrolysis. Potency, µM (top dose mostly 114 µM), inactives show at the highest dose activity change, negative = inhibition, most hits filed as inhibitors. 0.039% of 390,000 active. AID 504845; note: potency is the fitted concentration of half-maximal effect; nearly all actives have a fitted effect of over 75% in size
#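 MLSMR compounds (23 nl, pin-transferred) preincubated 10 min at room temperature with a 500nM (2x) first reagent, then RGS4 at 900nM (2x) plus Transcreener GDP mix added; fluorescence polarization (620/688 nm) read before and after 90 min at 30 °C.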
# KAT2A inh = blocks human GCN5L2 histone acetyltransferase | Q92830 | 0.21% of 390,000 active | AID 504327 | Potency, µM (doses to about 58.9 µM), without a hit: top-dose activity change, negative = inhibition, most hits filed as inhibitors | GCN5L2 HAT assay, ThioGlo1 CoA-SH fluorescence; note: potency is the fitted concentration of half-maximal effect
# Target sequence (Q92830 whole entry, looked up): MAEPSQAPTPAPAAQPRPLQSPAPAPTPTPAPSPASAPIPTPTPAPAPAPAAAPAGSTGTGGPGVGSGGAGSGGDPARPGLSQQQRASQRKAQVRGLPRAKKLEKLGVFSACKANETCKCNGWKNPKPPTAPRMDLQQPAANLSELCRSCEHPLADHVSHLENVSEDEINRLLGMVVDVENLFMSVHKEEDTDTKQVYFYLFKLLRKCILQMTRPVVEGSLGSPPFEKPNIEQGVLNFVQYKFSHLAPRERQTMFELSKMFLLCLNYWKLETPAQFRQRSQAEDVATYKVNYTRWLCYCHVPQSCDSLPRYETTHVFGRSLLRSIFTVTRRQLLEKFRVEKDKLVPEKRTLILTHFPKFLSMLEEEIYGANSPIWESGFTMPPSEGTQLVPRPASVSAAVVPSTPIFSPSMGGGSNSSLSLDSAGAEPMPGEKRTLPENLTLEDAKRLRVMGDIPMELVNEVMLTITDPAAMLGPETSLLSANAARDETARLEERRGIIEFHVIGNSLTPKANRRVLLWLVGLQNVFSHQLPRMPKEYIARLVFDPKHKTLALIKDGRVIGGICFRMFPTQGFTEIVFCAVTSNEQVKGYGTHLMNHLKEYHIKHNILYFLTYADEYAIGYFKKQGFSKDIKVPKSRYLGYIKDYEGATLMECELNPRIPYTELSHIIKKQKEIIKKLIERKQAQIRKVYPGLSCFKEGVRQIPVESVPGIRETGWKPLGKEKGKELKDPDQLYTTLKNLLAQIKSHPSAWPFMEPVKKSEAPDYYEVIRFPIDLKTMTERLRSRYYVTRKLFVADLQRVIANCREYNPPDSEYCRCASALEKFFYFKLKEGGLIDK
#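 Fluorescence readout, Ex340nm/Em540nm: ThioGlo1 (50uM final) reacts with free CoA thiol released as 20nM GCN5L2 acetylates H3(1-25) peptide (75uM) using acetyl-CoA (70uM). Compound and enzyme sat 15 min beforehand; 20 min room-temperature reaction.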
# PGK inhibitor = T. brucei PGK inhibition; P07378; PGK/GAPDH coupled, Kinase-Glo luminescence, 60 min; 0.043% of 380,000 active; Potency, µM (top dose mostly 57.5 µM), inactives show top-dose activity change, negative = inhibition, usual class: inhibitors; note: potency is the fitted concentration of half-maximal effect; nearly all actives have a fitted effect of over 60% in size
#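 Luminescent ATP detection (Kinase-Glo Plus) follows a 60-minute room-temperature incubation, with wells lacking PGK as controls. Buffer: 100 mM TEA (pH 7.6), 5 mM MgCl2, 0.01% Tween-20. Coupling enzyme GAPDH (100 nM final) supplies unstable 1,3-BPG in-well.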
# * = called active by the depositor; i = inactive; ? = inconclusive; . = no result shown; + = active, no number; [ ] = another dose, or the depositor's remark. Unless noted, calls come from the whole dose curve; as a rule, active = well fitted curve in the direction sought with a large enough effect; inconclusive = small, poorly fitted or top-dose-only effect, or another doubt; inactive = no such curve, though single readings can be large; an effect the other way counts as inactive or inconclusive. % is set by controls: 0 for no effect and ±100 for the full control effect.
SMILES,Pin1 inh,KCNH2 3.1 inh,hERG WT inh,RGS4 inh,KAT2A inh,PGK inhibitor
COC(CNC(=O)CNC(=S)N(CCCN1CCOCC1)Cc1cccs1)OC,2.3%,-5.1,0.3,5.6%,-3.0%,0.6%
CSc1ccc(/C=N/NC(=O)CN2CCN(Cc3ccc(C)cc3)CC2)cc1,-1.2%,-113.3*,-46.7,-20.3%,-4.1%,i
CCOC(=O)C(CS)NCCN[C@@H](CS)C(=O)OCC (some centres not stated),.,.,.,.,20µM*,.
Cc1cn2c(=O)cc(COC(=O)c3cccc(NC(=O)COc4ccccc4)c3)nc2s1,?,.,.,-27.2%,33.5%,i
CN(C)S(=O)(=O)c1cccc(-c2nn(-c3ccccc3)cc2/C=C(\C#N)c2nc3ccccc3[nH]2)c1,?,-75.6*,6.0,24.7%,-24.2%,-4.9%
Nc1nc(N2CCN(C(=O)c3ccco3)CC2)nc2ccc(Br)cc12,?,-89.0*,.,-49.7%[56.9 µM],-0.3%,8.91µM*
CCOC(=O)C1(CCc2ccccc2)CCN(Cc2ccccn2)CC1,4.7%,-74.0*,-26.2,-8.1%,10.7%,i
CCOc1ccc(/C=N/NC(=O)c2[nH]ncc2Br)c(O)c1,3.3%,-77.1*,0.1,-10.9%,-8.5%,?
c1ccc(CN2CCN(C3=Nc4cccc5cccc3c45)CC2)cc1,16.6%,-30.3,21.3,38.5%,-0.6%,1.5%
Cc1nc(N)[nH]c(=O)c1CCCNc1ccc([N+](=O)[O-])cc1,-2.0%,-119.2*,-3.0,13.2%,.,-8.2%
O=C(CN1CCCCCC1)N/N=C/c1ccc(Cl)c(Cl)c1,-8.5%,-75.5*,-0.7,-20.0%,-4.0%,-6.1%
Clc1ccc(Cn2nnc(-c3ccc(N4CCOCC4)cc3)n2)cc1,-1.4%,-73.0*,-18.1,-10.2%,-0.6%,-5.3%
OC(COC(c1ccccc1)c1ccccc1)CN1CCc2ccccc2C1 (configuration not stated),-1.3%,?,?,-8.9%,2.7%,4.8%
CC(C(O)c1ccc(O)cc1)N1CCC(Cc2ccccc2)CC1 (configuration not stated),-2.7%,-88.3*,53.0,-1.6%[56.9 µM],3.2%,0.1%
CCOc1c(Br)cc(C2C=C(C(=O)O)Nc3ncnn32)cc1OC (configuration not stated),0.4%,.,.,-22.6%,-9.4%,-7.3%
O=C(O)c1ccccc1SC1=NS(=O)(=O)c2ccccc21,-15.0%,.,.,.,.,.
C#CCOCCOCCOCCNc1nc(N2CCN(C(=O)[C@H](CCCCN)n3cc(CC(C)O)nn3)CC2)nc(N2CCN(C(=O)[C@H](CCCCN)n3cc(CC(C)O)nn3)CC2)n1 (some centres not stated),-1.7%,-76.4*,-2.2,2.8%,-3.0%,8.3%
O=C(N/N=C\c1ccc(CN(Cc2ccc(Cl)cc2)S(=O)(=O)c2ccccc2)o1)C(=O)Nc1ccc(F)cc1,27.2%,-75.5*,-48.0,-17.2%[11.4 µM],-1.3%,-8.1%
Cc1ccccc1-c1nc(SCc2cccnc2)c2c(=O)n(C)c(=O)n(C)c2n1,-1.1%,-4.9,-255.7*,-42.8%,-4.8%,i
Cc1ccc(NC(=S)NCCN(C2CCCCC2)C2CCCC2)cc1,0.6%,-72.9*,1.0,10.7%,-1.7%,-1.5%
Nc1nc(Nc2ccccc2)nc(NCc2ccco2)c1[N+](=O)[O-],?,8.4,-8.8,14.7%,-5.9%,4.6%
COc1ccc(CNCCC(c2ccc(OC(C)C)cc2)c2ccccc2OC)cc1OC (configuration not stated),-2.4%,-81.8*,-45.3,-4.9%,-2.3%,-5.1%
CC1/C(=N/O)C(CN(C)C)C2CC1C2(C)C (configuration not stated),1.1%,12.3,-291.4*,-5.3%,1.4%,i
NC(=O)c1cccc(C[C@H](C(=O)O)N2C(=O)c3ccc(C(=O)O)cc3C2=O)c1,-6.0%,.,.,.,-3.4%,.
CC(C)Sc1ncc(Cl)c(C(=O)N(Cc2ccc(N(C)C)cc2)C2CCS(=O)(=O)C2)n1 (configuration not stated),-9.5%,.,.,-17.9%,-2.9%,-3.8%
SMILES,Pin1 inh,KCNH2 3.1 inh,hERG WT inh,RGS4 inh,KAT2A inh,PGK inhibitor
CCCN(C(=O)c1coc(=O)c2ccccc12)c1ccccc1C,-0.1%,.,.,15.7%,6.7%,-0.3%
C[C@H](CC[C@@H]1OC1(C)C)C1CC[C@H]2[C@@H]3CC=C4C[C@@H](O)CC[C@]4(C)[C@H]3CC[C@]12C (some centres not stated),.,.,.,220.0%[56.9 µM],-19.1%,.
Cc1ccc(-c2cc(C(=O)NCCN3CCOCC3)c3ccccc3n2)o1,1.0%,27.1,-1.2,-22.6%,12.6µM*,-1.6%
O=C(CN1CCN(S(=O)(=O)c2ccc(F)cc2)CC1)Nc1ccccc1C(=O)NC1CC1,-7.8%,-37.7,-1.8,7.7%,0.1%,-7.9%
COc1ccc(-c2cc(C(=O)N3CCC3)c3ccccc3n2)cc1OC,8.1%,10.5,2.2,-16.1%,-9.2%,0.7%
COC(=O)c1c(NC(=O)C2COc3ccccc3O2)sc2c1CCN(C(=O)OC)C2 (configuration not stated),.,2.2,8.5,.,.,-5.6%
O=C(c1ccccc1Cl)N1CCC(N2CCC(C(=O)N3CCCC3)CC2)CC1,17.0%,-87.2*,-9.8,26.4%[56.9 µM],-0.3%,-6.5%
CNC(=O)[C@H]1O[C@H](n2cnc3c(NCc4cccc(I)c4)ncnc32)[C@@H](O)[C@@H]1O,.,.,.,-131.7%[56.9 µM],3.5%[0.501 µM],.
CC/C=C/C(=O)N1CC2(CC(c3cccc(NC(=O)COc4ccc(Cl)cc4)c3)=NO2)C[C@H]1C(N)=O (some centres not stated),0.6%,-71.1*,-42.3,12.3%,-5.2%,4.2%
Cc1ccc(Nc2ccc(N3CCN(C(=O)c4ccc([N+](=O)[O-])cc4Cl)CC3)nn2)cc1,-3.8%,.,.,36.7%,-3.5%,i
O=c1c(S(=O)(=O)c2ccc(Cl)cc2)cn(Cc2cccc(F)c2)c2ccc(F)cc12,11.6%,-81.6*,?,5.8%,-7.4%,i
Cc1cc(OC(C)C(=O)N2CCC(c3nc4ccccc4o3)CC2)ccc1Cl (configuration not stated),5.0%,.,.,11.2%,-9.4%,i
O=C(NC[C@@H](O)CO)c1c(I)c(C(=O)NC[C@@H](O)CO)c(I)c(N(CCO)C(=O)CO)c1I,.,.,.,.,-4.1%[21.4 µM],.
O=C(CCN1C(=O)/C(=C/c2ccccc2F)SC1=S)Nc1cccnc1,-1.9%,-106.7*,-34.0,-13.8%,-12.7%,-9.3%
O=C(NCc1ccc2c(c1)OCO2)C1CCN(c2ncccn2)CC1,1.7%,-4.6,5.6,-12.9%,-5.6%,-7.3%
Cc1ccc(C(C)CCN2CCC(n3nccc3NC(=O)c3ccccc3)CC2)o1 (configuration not stated),-0.8%,-42.8,49.4,-11.3%,-11.8%,3.2%
COc1ccc(CN(C)[C@H]2C[C@H]3c4[nH]c5ccccc5c4CCN3C[C@H]2[C@H](C)O)cc1,.,-81.3*,-47.8,.,.,-3.2%
CCCCN(C(=O)c1ccc(-c2ccc(Cl)cc2)o1)c1c(N)n(CCC)c(=O)[nH]c1=O,27.9%,8.3,5.6,10.7%,-3.0%,-7.7%
CCCCOCCCNS(=O)(=O)c1ccccc1,-0.5%,3.8,7.5,22.1%,-4.9%,.

# Screens as filed in PubChem BioAssay.
